Test results published in PubChem BioAssay.
Calls of active or inactive are those of the source.

Key:
[1] = small molecules captured by biotinylated probe aFSTL3 – biochemical, small-molecule microarray, fluorescence 635/667, stem cell growth factor project, primary screen (AID 1064); conditions: higher = more signal;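 also: measures binding of the biotinylated anti-FSTL3 antibody to printed compounds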
[2] = binders from COS7 lysate, DM2A8 probe, primary screen, torsin A project, cell lysate, small-molecule microarray, fluorescence 635/667 (AID 1065); conditions: higher = more signal, COS7 lysate expressing mutant human TOR1A
[3] = small molecules captured by biotinylated probe aFGF2 – biochemical, small-molecule microarray, fluorescence 635/667, stem cell growth factor project, primary screen (AID 1067); conditions: higher = more signal;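 also: measures binding of biotinylated aFGF2 protein to printed compounds on slides; z-score merges feature fluorescence and signal-to-noise across triplicate slides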
[4] = small molecules captured by biotinylated probe aFGF10 – biochemical, small-molecule microarray, fluorescence 635/667, stem cell growth factor project, primary screen (AID 1071); conditions: higher = more signal;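 also: score merges 667 nm spot intensity and signal to noise from triplicate slides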
[5] = biological target: Neurogenic locus notch homolog protein 2 (Homo sapiens) (UniProt Q04721); test: small molecules binding Notch2 protein – biochemical, small-molecule microarray, 635 nm fluorescence, stem cell growth factors, primary screen (AID 1073); conditions: higher = more signal
[6] = biological target: Pro-neuregulin-1, membrane-bound isoform (Homo sapiens) (UniProt Q02297); test: small molecules binding neuregulin-1 protein – biochemical, small-molecule microarray, fluorescence 635/667, psychiatric disease protein project, primary screen (AID 1075); conditions: NRG1 binding, 635 nm fluorescence, higher = more signal;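 also: score combines 667 nm spot fluorescence with signal to noise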
[7] = test system: Neuregulin-1 EGF-like domain; test: small molecules binding NRG1 EGF domain – biochemical, small-molecule microarray, 635 nm fluorescence, primary screen (AID 1081); conditions: higher = more signal;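 also: binding of the protein to compounds printed on small-molecule microarray slides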
[8] = FRG1 expression reporter modulators in myotubes – cell-based, C2C12 myotubes, firefly/Renilla luciferase, luminescence, FRG1 inhibition for FSHD, primary screen (AID 1084); conditions: FRG1 promoter luciferase, higher = more signal, called active from +8 up or from −8 down
[9] = small molecules captured by biotinylated probe aFST – biochemical, small-molecule microarray, fluorescence 635/667, stem cell growth factor project, primary screen (AID 1086); conditions: higher = more signal;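 also: score merges 667 nm fluorescence with signal-to-noise of each printed compound spot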
[10] = binders of probe aHhip on microarray, primary screen, stem cell growth factor project, biochemical, small-molecule microarray, fluorescence 635/667 (AID 1087); conditions: higher = more signal;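 also: score merges spot fluorescence at 667nm with spot signal to noise ratio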
[11] = test system: PRMT1 (protein arginine N-methyltransferase 1); test: small molecules binding arginine methyltransferase PRMT1 – biochemical, small-molecule microarray, 635 nm fluorescence, primary screen (AID 1088); conditions: higher = more signal;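 also: binding of Prmt1 protein to compounds spotted on small-molecule microarray slides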
[12] = growth effects on S. cerevisiae YJM789 – YJM789 clinical isolate, OD600, 24 h, basal, primary screen (AID 1089); conditions: higher = more signal, called active from +8 up or from −8 down;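 also: growth of clinical yeast isolate S. cerevisiae YJM 789 seeded 1000 cells per well; test concentration not given here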
[13] = S. pombe growth modifiers, basal conditions – strain 972, OD600, 24 h, no modulator, primary screen (AID 1090);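 also: basal condition with compound alone and no growth modifier present; test concentration not given here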; conditions: S. pombe 972 growth, higher = more signal, called active from +8 up or from −8 down
[14] = budding yeast growth modifiers under rapamycin – strain BY4716, OD600, 96 h, primary screen (AID 1091); also: test concentration not given here; conditions: S. cerevisiae BY4716 + rapamycin, higher = more signal, called active from +8 up or from −8 down
[15] = biological target: Torsin-1A-interacting protein 2 (Homo sapiens) (UniProt Q8NFQ8); test: small molecules binding lysate-expressed LULL1 – cell lysate, human LULL1 lysate, 635/667 nm fluorescence, primary screen (AID 1092); conditions: small-molecule microarray, hLULL1 lysate binding, 635 nm fluorescence; higher = more signal;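 also: probe is lysate of COS7 cells overexpressing human LULL1; score merges per-feature 667 nm fluorescence with signal-to-noise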
[16] = optical density change of DRC41 E. coli – strain DRC41, OD650, 24 h, E. coli filamentation project, primary screen (AID 1093);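 also: MC1000 strain lacking acrAB efflux and sulA so SOS filamentation is blocked; test concentration not given here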; conditions: E. coli DRC41 growth, higher = more signal, called active from +8 up or from −8 down
[17] = probe aLefty2 binding to arrayed compounds – biochemical, biotinylated probe, 635/667 nm fluorescence, primary screen (AID 1094); conditions: small-molecule microarray, higher = more signal;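 also: score merges spot fluorescence near 667 nm with spot signal-to-noise ratio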
[18] = test system: Noggin (protein binding on small-molecule microarray); test: small molecules binding Noggin protein – biochemical, 635/667 nm fluorescence, primary screen (AID 1095); conditions: 635 nm fluorescence, higher = more signal;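 also: score merges 667 nm feature fluorescence with signal to noise over triplicate slides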
[19] = biological target: Neurogenic locus notch homolog protein 3 (Homo sapiens) (UniProt Q9UM47); test: small molecules binding NOTCH3 protein – biochemical, 635/667 nm fluorescence, primary screen (AID 1096); conditions: small-molecule microarray, 635 nm fluorescence, higher = more signal
[20] = probe aEGFR binding to arrayed compounds – biochemical, biotinylated probe, 635/667 nm fluorescence, primary screen (AID 1097); conditions: small-molecule microarray, higher = more signal;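 also: probe is a biotinylated anti-EGFR antibody binding compounds printed on slides; score combines fluorescence near 667 nm and signal to noise of each spot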

Sequence of Neurogenic locus notch homolog protein 2 (Homo sapiens) (Q04721 whole entry, looked up, canonical isoform): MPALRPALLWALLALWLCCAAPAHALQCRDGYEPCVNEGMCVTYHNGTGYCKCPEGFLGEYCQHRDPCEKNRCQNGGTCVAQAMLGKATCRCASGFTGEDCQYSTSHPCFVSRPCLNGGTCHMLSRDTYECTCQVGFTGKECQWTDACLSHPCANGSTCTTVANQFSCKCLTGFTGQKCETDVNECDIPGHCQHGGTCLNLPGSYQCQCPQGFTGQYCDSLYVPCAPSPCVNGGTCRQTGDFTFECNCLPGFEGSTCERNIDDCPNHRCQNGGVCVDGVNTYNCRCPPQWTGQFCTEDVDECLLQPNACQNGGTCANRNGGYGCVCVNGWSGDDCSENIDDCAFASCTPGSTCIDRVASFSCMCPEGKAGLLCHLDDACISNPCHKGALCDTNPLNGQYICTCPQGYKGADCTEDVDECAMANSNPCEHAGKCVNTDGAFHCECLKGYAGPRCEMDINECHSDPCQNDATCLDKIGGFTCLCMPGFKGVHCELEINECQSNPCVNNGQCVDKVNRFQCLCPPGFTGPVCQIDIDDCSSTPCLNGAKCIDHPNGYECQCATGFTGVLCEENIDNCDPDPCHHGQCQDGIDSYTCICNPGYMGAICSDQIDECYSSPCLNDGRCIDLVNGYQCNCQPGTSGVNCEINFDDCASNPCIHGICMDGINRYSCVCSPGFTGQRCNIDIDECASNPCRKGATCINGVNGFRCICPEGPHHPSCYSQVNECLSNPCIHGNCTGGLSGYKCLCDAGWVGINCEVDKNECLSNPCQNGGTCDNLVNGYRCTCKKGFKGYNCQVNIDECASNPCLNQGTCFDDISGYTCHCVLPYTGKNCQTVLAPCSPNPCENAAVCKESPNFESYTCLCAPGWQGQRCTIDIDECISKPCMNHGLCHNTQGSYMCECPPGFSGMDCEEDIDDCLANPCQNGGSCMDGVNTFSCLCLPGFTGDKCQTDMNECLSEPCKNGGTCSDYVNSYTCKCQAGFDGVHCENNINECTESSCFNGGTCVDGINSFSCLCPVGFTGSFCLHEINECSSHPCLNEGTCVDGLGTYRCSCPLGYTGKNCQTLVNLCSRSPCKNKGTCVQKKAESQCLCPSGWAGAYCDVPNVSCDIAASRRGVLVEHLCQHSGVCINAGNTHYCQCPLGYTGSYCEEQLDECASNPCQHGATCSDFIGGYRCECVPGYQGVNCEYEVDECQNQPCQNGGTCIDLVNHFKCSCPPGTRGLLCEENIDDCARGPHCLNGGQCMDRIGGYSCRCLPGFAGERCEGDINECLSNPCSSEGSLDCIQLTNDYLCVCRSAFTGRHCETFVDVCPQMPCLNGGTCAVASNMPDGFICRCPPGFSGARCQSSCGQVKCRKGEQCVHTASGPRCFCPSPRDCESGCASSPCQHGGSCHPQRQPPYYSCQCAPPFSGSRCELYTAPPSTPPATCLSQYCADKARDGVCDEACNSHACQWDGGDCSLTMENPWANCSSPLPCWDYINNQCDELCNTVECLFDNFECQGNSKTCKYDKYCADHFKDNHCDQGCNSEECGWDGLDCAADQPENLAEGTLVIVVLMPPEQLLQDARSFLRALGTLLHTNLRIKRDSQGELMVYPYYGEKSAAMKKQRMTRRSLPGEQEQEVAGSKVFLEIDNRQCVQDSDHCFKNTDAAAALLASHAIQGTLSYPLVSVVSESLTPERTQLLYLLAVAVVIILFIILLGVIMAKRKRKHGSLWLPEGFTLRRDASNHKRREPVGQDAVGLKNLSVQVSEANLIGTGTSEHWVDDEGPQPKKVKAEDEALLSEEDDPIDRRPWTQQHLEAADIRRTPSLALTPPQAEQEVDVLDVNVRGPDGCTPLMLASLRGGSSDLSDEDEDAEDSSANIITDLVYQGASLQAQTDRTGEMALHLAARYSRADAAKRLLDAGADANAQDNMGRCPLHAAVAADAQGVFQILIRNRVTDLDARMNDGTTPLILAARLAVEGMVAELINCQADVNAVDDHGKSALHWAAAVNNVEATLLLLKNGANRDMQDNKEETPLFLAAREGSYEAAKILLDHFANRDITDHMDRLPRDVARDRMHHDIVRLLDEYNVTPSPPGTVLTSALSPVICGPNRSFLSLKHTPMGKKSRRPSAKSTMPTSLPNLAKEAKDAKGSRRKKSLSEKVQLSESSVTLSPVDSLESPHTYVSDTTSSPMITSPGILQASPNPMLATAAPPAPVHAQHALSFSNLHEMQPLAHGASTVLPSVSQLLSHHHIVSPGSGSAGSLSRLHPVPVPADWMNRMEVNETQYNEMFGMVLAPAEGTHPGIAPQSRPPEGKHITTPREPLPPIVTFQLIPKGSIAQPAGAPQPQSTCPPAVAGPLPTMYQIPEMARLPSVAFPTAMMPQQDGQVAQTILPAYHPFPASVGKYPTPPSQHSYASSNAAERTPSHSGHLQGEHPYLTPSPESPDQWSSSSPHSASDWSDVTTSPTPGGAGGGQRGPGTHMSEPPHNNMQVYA
Sequence of Pro-neuregulin-1, membrane-bound isoform (Homo sapiens) (Q02297 whole entry, looked up, the tested form may be a part, canonical isoform): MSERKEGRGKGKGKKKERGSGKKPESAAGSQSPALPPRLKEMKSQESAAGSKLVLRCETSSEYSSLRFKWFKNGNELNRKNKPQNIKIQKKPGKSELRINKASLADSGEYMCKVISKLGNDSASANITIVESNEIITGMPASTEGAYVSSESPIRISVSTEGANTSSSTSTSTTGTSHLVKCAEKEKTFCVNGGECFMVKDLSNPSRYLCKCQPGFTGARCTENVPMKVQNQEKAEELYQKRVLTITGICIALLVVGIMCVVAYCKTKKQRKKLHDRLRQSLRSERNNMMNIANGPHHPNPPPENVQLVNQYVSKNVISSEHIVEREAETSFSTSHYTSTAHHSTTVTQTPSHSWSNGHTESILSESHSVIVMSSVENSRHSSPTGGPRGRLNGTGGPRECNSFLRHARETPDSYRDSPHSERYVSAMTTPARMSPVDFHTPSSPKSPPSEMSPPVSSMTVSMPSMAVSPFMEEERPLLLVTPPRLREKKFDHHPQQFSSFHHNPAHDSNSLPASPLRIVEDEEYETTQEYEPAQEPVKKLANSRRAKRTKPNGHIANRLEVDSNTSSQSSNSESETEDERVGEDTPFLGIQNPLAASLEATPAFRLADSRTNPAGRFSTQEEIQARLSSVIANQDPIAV
Sequence of Torsin-1A-interacting protein 2 (Homo sapiens) (Q8NFQ8 whole entry, looked up): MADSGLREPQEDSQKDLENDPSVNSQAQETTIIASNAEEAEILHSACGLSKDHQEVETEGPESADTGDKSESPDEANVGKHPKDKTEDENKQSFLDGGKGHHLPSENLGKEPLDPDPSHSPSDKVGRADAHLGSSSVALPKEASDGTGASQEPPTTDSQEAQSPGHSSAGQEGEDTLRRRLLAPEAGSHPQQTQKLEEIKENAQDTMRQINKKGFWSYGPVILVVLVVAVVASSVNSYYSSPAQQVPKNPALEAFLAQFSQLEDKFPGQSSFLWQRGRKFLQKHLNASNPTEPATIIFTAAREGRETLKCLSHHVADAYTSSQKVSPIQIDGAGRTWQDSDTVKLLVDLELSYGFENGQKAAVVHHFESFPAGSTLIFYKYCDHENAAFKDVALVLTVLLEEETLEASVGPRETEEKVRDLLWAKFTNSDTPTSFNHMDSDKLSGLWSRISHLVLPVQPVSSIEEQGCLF

SMILES	composite z-score [1]	composite z-score [2]	composite z-score [3]	composite z-score [4]	composite z-score [5]	composite z-score [6]	composite z-score [7]	z-score [8]	composite z-score [9]	composite z-score [10]	composite z-score [11]	z-score [12]	z-score [13]	z-score [14]	composite z-score [15]	z-score [16]	composite z-score [17]	composite z-score [18]	composite z-score [19]	composite z-score [20]
COc1ccc(C#Cc2ccc3c(c2)[C@]2(C(=O)N3)[C@H](C(N)=O)[C@H]3C(=O)O[C@H](c4ccccc4)[C@H](c4ccccc4)N3[C@@H]2c2ccc(O)cc2)cc1	-0.302	1.1	-0.0183	0.665	0.477	1.57	1.38	-0.891 (inactive)	0.722	-0.0581	1.56	1.47 (inactive)	0.107 (inactive)	2.28 (inactive)	2.94	-0.103 (inactive)	-0.0258	0.176	0.664	0.391
CCCCCCCCCCC(O)C1C=CC2C(=O)NC(=O)C2N1Nc1ccccn1 (stereo not given)	0.444	-1.14	-0.0899	-0.417	0.439	1	0.852	1.06 (inactive)	0.0124	-0.236	-0.19	-20 (active)	-16.2 (active)	-2.6 (inactive)	1.78	-15.5 (active)	-0.0654	-0.894	0.243	-0.14
O=C1N(CCS(=O)(=O)c2ccccc2)Cc2ccccc2C[C@@]12COC(c1ccc(OCCCO)cc1)=N2	0.965	0.667	0.212	0.613	1.45	1.02	1.35	0.0674 (inactive)	1.58	-0.0459	1.54	0.978 (inactive)	0.381 (inactive)	3.45 (inactive)	3.04	0.937 (inactive)	0.686	0.982	1.04	0.285
COc1ccc([Si](C)(C)[C@H]2[C@H](CCn3cc(CCO)nn3)O[C@@]3(C(=O)N(Cc4cccc(N5C(=O)c6cccc7cccc5c67)c4)c4ccccc43)[C@@H]2C)cc1	-0.201	0.603	-0.105	0.906	0.45	0.772	0.862	-3.54 (inactive)	0.395	1.55	1.46	0.502 (inactive)	0.903 (inactive)	27.7 (active)	2.2	0.921 (inactive)	-0.288	1.03	0.79	-0.142
C=C(C(=O)CC[C@H](OC(=O)c1cccnc1)c1ccc(OCCO)cc1)C(C)C	-0.241	1.43	0.0612	0.404	0.539	0.19	1.2	1.14 (inactive)	0.995	0.0881	1.55	0.366 (inactive)	-1.54 (inactive)	0.905 (inactive)	1.76	-0.388 (inactive)	-0.0961	0.986	0.717	-0.0362
COC(=O)[C@H]1N=C(c2ccc(OCCCO)cc2)O[C@H]1c1ccccc1CN=[N+]=[N-]	1.03	-0.872	0.0544	-0.202	-0.525	0.526	0.591	4.14 (inactive)	0.906	0.334	0.943	-0.363 (inactive)	-0.225 (inactive)	0.444 (inactive)	1.84	0.887 (inactive)	0.992	-0.0277	0.27	-0.131
COC(=O)c1c(CC[C@@H](CO)NC(=O)N[C@@H](C)Cn2cc(C3(O)CCCC3)nn2)oc(C(C)=O)c1C(=O)OC	-0.36	0.715	-0.154	0.143	0.263	0.974	1.02	0.533 (inactive)	0.517	0.0002	0.913	0.009 (inactive)	-1.03 (inactive)	-0.117 (inactive)	2	-0.159 (inactive)	-0.0126	0.555	0.634	-0.0237
CC(C)N1CC=CC23O[C@@H]4C=CCOC(=O)[C@@H]4[C@H]2C(=O)N(CCCCCCO)[C@@H]3C1=O (stereo not given in full)	-0.895	-0.775	-0.237	1.07	-0.697	-0.126	1.47	0.213 (inactive)	-0.588	-0.949	0.0483	-0.976 (inactive)	-0.174 (inactive)	-1.41 (inactive)	3.29	0.76 (inactive)	-0.315	-0.627	-0.478	-0.2
COC(=O)[C@@]1(Cc2ccc(OC)cc2)[C@H]2c3cc(C(=O)N4CCCC4)n(CCc4ccc(O)c(OC)c4)c3C[C@H]2CN1C(=O)c1ccccc1	0.411	-0.336	0.0331	0.252	1.56	1.2	0.803	-0.454 (inactive)	0.603	0.167	-1.53	0.525 (inactive)	0.452 (inactive)	0.0019 (inactive)	2.6	-1.13 (inactive)	0.128	-0.879	-0.56	0.0055
